Measured values taken from ChEMBL document CHEMBL3988442, “University of Dundee, Small-Polar-MMV Screening Library” (2021).
For part of these data: Potency and affinity values are given separately.

What was measured:
Parameters in all cases: scale not given: direction of the effect not stated beside the values
[1] = target: Protein translocase subunit SecA (Escherichia coli (strain K12)) (UniProt P10408); test: Assay to Identify E. coli SecA ATPase Inhibitors; type: functional; conditions: 30 µM
Sequence of Protein translocase subunit SecA (Escherichia coli (strain K12)) (P10408 whole entry): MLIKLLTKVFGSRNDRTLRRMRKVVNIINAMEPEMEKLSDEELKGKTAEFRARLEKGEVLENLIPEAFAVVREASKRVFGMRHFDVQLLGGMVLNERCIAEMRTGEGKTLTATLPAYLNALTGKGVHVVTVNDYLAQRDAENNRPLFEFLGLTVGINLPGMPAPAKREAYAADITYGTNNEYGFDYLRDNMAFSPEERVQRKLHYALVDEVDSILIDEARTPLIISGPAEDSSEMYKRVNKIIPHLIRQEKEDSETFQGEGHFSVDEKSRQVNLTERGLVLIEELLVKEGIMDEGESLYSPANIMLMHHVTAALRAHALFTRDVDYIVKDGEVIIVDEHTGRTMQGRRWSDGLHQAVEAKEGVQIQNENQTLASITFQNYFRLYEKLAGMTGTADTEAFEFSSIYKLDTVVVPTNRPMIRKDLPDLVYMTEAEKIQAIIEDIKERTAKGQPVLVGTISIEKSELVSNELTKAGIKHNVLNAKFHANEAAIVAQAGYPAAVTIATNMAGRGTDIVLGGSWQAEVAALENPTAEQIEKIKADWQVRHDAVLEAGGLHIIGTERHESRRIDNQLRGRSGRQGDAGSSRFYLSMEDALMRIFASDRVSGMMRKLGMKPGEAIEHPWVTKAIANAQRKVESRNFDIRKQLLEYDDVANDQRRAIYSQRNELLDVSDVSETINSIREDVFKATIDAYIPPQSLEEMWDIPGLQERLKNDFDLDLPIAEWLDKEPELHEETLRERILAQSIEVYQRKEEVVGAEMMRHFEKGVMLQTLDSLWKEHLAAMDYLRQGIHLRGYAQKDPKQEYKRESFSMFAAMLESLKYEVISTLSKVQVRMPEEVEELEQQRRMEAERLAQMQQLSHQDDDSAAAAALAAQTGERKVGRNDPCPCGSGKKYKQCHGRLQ

[2] = target: T1, Ubiquitin-activating enzyme e1, putative (Leishmania donovani (strain BPK282A1)) (UniProt E9BSI1); test: Leishmania donovani Ubiquitin Activating Enzyme (LdE1); type: functional; conditions: 30 µM
T1 sequence (whole entry): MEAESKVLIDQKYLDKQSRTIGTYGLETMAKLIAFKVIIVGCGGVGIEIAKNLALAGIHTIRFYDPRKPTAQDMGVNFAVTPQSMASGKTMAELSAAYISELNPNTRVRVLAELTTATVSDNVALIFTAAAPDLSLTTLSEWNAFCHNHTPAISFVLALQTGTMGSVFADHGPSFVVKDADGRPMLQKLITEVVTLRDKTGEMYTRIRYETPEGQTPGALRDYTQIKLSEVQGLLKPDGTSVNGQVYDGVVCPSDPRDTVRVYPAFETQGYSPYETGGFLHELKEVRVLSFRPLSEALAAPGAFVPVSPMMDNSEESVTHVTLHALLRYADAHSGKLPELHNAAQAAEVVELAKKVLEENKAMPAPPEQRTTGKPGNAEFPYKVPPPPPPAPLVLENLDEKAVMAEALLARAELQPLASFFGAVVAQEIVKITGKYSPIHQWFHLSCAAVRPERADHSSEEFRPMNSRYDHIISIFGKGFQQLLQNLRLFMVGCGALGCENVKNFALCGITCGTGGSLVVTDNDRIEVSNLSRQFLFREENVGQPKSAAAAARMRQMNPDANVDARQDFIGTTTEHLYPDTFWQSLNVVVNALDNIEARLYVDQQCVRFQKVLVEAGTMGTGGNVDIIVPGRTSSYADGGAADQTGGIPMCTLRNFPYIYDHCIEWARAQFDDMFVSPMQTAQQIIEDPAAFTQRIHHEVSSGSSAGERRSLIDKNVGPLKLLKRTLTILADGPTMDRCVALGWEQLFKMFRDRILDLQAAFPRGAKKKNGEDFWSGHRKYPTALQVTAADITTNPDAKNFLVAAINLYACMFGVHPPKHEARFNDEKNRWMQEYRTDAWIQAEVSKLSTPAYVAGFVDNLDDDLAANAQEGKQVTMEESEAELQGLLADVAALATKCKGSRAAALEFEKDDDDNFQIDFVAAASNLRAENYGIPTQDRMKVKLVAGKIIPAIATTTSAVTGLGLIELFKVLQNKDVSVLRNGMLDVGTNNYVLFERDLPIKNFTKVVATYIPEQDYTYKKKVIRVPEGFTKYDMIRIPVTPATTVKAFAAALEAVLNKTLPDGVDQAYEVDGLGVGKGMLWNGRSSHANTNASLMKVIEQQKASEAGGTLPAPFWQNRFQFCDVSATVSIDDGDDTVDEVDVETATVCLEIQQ

[3] = target: Sialic acid-binding Ig-like lectin 9 (Homo sapiens) (UniProt Q9Y336); test: Hs-Siglec9 ALPHAscreen SOP 20170721; conditions: 10 µM
Sequence of Sialic acid-binding Ig-like lectin 9 (Homo sapiens) (Q9Y336 whole entry): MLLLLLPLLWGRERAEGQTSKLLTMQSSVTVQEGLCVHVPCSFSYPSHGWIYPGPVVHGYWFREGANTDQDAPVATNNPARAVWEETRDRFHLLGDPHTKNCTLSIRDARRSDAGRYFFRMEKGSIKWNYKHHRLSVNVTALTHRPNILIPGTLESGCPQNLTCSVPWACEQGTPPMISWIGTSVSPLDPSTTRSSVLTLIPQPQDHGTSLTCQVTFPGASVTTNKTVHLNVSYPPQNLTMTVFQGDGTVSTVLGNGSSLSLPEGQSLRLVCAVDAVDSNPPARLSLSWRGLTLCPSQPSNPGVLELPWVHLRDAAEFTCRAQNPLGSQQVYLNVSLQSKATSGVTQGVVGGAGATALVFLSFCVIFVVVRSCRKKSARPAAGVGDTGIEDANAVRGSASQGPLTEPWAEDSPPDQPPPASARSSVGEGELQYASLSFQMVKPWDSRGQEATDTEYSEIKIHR

[4] = test system: Trypanosoma cruzi; test: Trypanosoma cruzi phosphomannomutase and mannose-1-phosphate guanylyltransferase assay; type: functional; conditions: 10 µM
[5] = target: T2, Arginase-2, mitochondrial (Homo sapiens) (UniProt P78540); test: in vitro enzyme assay to detect the production of urea directly proportional to the activity of Arginase II; type: functional; conditions: 33.3 µM; note: in the data most compounds retested in dose-response had high values
T2 sequence (whole entry): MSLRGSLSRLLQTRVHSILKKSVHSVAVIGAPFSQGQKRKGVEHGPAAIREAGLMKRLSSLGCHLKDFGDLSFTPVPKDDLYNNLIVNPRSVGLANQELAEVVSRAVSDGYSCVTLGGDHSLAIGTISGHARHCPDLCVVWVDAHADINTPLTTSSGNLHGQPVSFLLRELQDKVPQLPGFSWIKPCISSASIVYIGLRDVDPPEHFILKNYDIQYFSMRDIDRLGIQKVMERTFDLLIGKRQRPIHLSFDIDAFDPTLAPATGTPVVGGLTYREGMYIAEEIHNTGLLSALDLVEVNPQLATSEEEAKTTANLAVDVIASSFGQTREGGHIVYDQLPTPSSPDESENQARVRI

[6] = target: T3, Proteasome subunit beta (Trypanosoma cruzi) (UniProt O96673); test: Trypanosoma cruzi proteasome chymotrypsin-like activity (TcProtChymo) assay.; note: in the data most compounds retested in dose-response had high values; type: functional; conditions: 9.37 µM
T3 sequence (whole entry): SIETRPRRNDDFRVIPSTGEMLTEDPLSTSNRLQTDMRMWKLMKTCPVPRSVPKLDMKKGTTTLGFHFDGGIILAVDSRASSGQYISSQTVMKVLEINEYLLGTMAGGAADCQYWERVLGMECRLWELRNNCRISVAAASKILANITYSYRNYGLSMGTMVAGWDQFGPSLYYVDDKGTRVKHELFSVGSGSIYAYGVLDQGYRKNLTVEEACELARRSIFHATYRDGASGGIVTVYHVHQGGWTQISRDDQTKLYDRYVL

[7] = organism: Homo sapiens; test: To identify inhibition of the IFN signalling (Jak-Stat) pathway via expression of an eGFP reporter gene under the control of an IFN-stimulated response element (ISRE) containing MxA promoter.; type: functional; conditions: 30 µM
[8] = target: T4, Tyrosyl-tRNA synthetase, putative (Trypanosoma cruzi (strain CL Brener)) (UniProt Q4DSP6); test: Trypanosoma cruzi tyrosyl tRNA synthetase (TcYRS) _High Tyrosine SOP; type: functional; conditions: 30 µM; note: in the data most compounds retested in dose-response had high values
T4 sequence (whole entry): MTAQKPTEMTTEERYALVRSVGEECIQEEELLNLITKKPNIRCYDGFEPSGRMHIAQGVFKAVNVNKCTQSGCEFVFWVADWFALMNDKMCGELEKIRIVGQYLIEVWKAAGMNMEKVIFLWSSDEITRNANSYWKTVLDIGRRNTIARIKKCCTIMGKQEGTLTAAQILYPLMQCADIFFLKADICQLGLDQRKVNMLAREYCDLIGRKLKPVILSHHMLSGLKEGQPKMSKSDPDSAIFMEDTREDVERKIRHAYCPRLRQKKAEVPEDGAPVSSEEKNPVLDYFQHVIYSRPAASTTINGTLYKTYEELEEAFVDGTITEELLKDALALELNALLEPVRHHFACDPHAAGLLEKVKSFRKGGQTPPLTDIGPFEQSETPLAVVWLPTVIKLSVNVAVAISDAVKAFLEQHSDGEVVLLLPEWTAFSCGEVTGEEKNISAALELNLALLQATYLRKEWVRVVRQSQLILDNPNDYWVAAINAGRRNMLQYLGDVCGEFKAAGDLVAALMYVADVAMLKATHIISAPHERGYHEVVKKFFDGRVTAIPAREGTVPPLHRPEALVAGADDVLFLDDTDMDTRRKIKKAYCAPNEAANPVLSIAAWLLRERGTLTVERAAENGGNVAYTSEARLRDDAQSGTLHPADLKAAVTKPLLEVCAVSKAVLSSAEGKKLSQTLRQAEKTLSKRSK

[9] = target: T4, Tyrosyl-tRNA synthetase, putative (Trypanosoma cruzi (strain CL Brener)); test: Trypanosoma cruzi tyrosyl tRNA synthetase (TcYRS) SOP; type: functional; conditions: 30 µM
[10] = target: Chromo domain-containing protein 1 (Saccharomyces cerevisiae (strain ATCC 204508 / S288c) (Baker's yeast)) (UniProt P32657); test: ScCHD-1 Enzyme Inhibition Assay; type: functional; conditions: 30 µM; note: in the data most compounds retested in dose-response had high values
Sequence of Chromo domain-containing protein 1 (Saccharomyces cerevisiae (strain ATCC 204508 / S288c) (Baker's yeast)) (P32657 whole entry, the tested form may be a part): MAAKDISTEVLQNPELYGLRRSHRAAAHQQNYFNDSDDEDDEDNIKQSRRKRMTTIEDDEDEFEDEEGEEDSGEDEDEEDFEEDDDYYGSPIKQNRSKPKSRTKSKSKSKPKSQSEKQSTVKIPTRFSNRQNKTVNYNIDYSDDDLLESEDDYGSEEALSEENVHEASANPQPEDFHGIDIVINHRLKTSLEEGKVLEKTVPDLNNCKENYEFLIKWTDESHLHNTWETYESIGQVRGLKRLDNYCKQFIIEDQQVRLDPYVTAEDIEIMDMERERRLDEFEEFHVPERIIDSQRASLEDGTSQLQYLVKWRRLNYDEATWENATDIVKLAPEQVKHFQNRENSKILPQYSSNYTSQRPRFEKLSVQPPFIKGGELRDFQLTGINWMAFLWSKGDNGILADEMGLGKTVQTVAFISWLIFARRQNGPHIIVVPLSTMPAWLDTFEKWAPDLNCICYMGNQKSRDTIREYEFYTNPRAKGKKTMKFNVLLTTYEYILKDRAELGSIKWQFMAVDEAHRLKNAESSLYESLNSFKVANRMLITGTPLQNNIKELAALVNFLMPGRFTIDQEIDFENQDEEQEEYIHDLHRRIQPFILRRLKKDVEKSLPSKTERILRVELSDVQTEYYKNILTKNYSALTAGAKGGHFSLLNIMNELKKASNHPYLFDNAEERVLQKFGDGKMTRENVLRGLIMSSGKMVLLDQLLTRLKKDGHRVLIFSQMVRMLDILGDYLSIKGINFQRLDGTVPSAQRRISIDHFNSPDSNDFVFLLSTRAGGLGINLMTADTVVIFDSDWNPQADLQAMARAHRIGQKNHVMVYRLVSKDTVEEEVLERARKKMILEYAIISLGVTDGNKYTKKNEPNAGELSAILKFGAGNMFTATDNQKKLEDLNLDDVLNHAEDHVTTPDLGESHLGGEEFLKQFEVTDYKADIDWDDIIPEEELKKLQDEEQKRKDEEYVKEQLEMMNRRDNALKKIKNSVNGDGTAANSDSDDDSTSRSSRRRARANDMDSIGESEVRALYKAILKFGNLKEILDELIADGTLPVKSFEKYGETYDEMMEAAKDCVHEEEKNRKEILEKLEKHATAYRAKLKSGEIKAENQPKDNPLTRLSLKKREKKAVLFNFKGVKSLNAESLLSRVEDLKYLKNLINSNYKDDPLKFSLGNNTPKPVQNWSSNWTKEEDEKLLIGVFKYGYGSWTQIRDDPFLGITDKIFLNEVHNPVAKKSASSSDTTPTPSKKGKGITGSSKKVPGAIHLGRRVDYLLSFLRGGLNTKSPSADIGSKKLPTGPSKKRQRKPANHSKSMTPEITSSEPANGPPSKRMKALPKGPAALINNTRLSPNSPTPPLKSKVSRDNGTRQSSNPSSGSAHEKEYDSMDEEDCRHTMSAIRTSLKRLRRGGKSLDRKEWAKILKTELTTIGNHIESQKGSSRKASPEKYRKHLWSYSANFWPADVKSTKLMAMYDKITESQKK

| Compound | Percent Effect [1] | Percent Effect [2] | Percent Effect [3] | Percent Effect [4] | Percent Effect [5] | Percent Effect [6] | Percent Effect [7] | Percent Effect [8] | Percent Effect [9] | Percent Effect [10] |
| --- | --- | --- | --- | --- | --- | --- | --- | --- | --- | --- |
| COc1ccccc1OCC(=O)NS(=O)(=O)c1ccc(Br)s1 | -3.35% | 5.2% | 18.6% | -2.61% | 2.66% | 6.14% | 1.82% | -1.96% | 7.06% | -3.46% |
| CN(C)C(=O)[C@@H]1C[C@@H]2CCN(Cc3ccc4c(c3)OCO4)C[C@@H]2O1 | -2.52% | -1.3% | -0.448% | -1.07% | -2.83% | 6.62% | -0.537% | -2.63% | -2.56% | -0.196% |
| Cc1n[nH]c(=O)c2c(NC(=O)CN3CCCC(C(F)(F)F)C3)oc(C)c12 (stereo not given) | 2.19% | 23.1% | -19.8% | 1.41% | 0% | 17.7% | -1.71% | 3.35% | 22.9% | -4.61% |
| NCc1cn(-c2ccccc2C(=O)NCc2ccccc2)cn1 | -2.27% | 14.7% | 1.6% | -0.592% | 1.33% | 10.2% | 26.2% | 6.35% | 15% | -23.1% |
| COCCC(=O)N1C[C@H]2CN(Cc3cccc(C)n3)C(=O)[C@H]2C1 | -1.95% | 3.9% | -4.82% | -0.563% | 2.74% | 0.0858% | -13.5% | 7.73% | 7.5% | -4.73% |
| CC[C@@H]1N(Cc2ccsc2)CCC[C@]12CCC(=O)N2C | -5.65% | 3.9% | -0.653% | -1.69% | 1.37% | 2.66% | 32.3% | -0.966% | -12.5% | 0.966% |
| Cc1nc(-c2ccccc2F)sc1C(=O)N1CCN(C)CC1 | -7.34% | 2.7% | 4.45% | -0.679% | -3.85% | 18.5% | 4.62% | 3.72% | 12.2% | -3.18% |
| COc1c(C2CCCN2Cc2c(C)noc2C)c(C)nn1C (stereo not given) | -5.49% | -2.67% | 0.668% | 5.82% | 1.33% | 6.19% | -12.5% | 0.526% | 5.13% | -8.53% |
| COCC(=O)N1CC[C@@H](N2CCOCC2)[C@@H]1Cc1ccccc1 | -3.93% | 14.3% | -1.41% | 0.0974% | 13.8% | 22% | -2.33% | 17.4% | 15.4% | 2.12% |
| Cc1cc(C2CCCN2Cc2cc(=O)n(C)c(=O)n2C)on1 (stereo not given) | -4.6% | 2.67% | 1.58% | 3.21% | 0.444% | 1.27% | 14.5% | 2.63% | 5.13% | -4.48% |
| Cc1cc(C(=O)NCc2ccc(N3CCCC(C(N)=O)C3)cc2)[nH]n1 (stereo not given) | -7.13% | 10.7% | -2.98% | -3.21% | -0.887% | 16.2% | 14.9% | 0.526% | 5.13% | -7.84% |
| O=C1NCCN(CC2CC2)C12CCN(Cc1ccc3c(c1)OCO3)CC2 | -1.54% | 19.5% | 3.24% | -8.47% | 6.07% | 16.9% | 30.6% | 4.74% | -7.69% | -3.74% |
